From the OligoGym collection come the findings set out here.
Also: reference of the scale not given here.

For the first experiment, the target named is CD40. Put plainly: pooled miR-30 sensor sort-seq; sequence = guide strand. The following applies: shRNA.
As for TTTCAGTGAACTCTGTGCAGTC, the sensor-assay potency score (higher = more potent) amounted to 0.172.
On the same count and under the same terms, the figure for TACAGTGCCAGCCTTCTTCACA is -1.17.
TTGGCATCCATGTAAAGTCTCC yielded a sensor-assay potency score (higher = more potent) of -0.501.
For ACAAAGAACAGCACTGACTGTT, the sensor-assay potency score (higher = more potent) is 0.0373.
Take TCTCCTGCACTGGAGCAGCAGT: the sensor-assay potency score (higher = more potent) is -1.54.
The sequence TATTAGGTACTGTTTTTCTCTG showed a sensor-assay potency score (higher = more potent) of -0.885.
Sequence TGTAGCAATCTGCTTGACCCCA gave a sensor-assay potency score (higher = more potent) of -0.6.
AACCCCTGTAGCAATCTGCTTG yielded a sensor-assay potency score (higher = more potent) of -0.675.
As for TTCCGTTTCAGTGAACTCTGTG, the sensor-assay potency score (higher = more potent) turned out to be 0.749.
Sequence TGGTTCTGGATGGACAGCGGTC displayed a sensor-assay potency score (higher = more potent) of -1.56.
For TTTTCTCTGCATGCAGTGGGTG, the sensor-assay potency score (higher = more potent) is -0.932.
In turn, AAGAACAGCACTGACTGTTTAT showed a sensor-assay potency score (higher = more potent) of -1.08.
Turning to TTTGATAAAGACCAGCACCAAG, the sensor-assay potency score (higher = more potent) was -1.36.
Consider TATTGGTTGGCTTCTTGGCCAC, for which the sensor-assay potency score (higher = more potent) was -0.723.
TTGGTCTCACAGCTTGTCCAAG returned a sensor-assay potency score (higher = more potent) of -1.27.
Sequence TGACTGTTTATTAGGTACTGTT had a sensor-assay potency score (higher = more potent) of -0.925.
The same measure, in the same setting: the figure for ATTAGGTACTGTTTTTCTCTGC is -0.104; for TTCTGAGGTGCCCTTCTGCTGG it is -1.42; for TCCGTTTCAGTGAACTCTGTGC it is -0.4.
The same measure, in the same setting: the figure for TTTTTCTCTGCATGCAGTGGGT is -0.914; for TAGCAATCTGCTTGACCCCAAA it is -1.28.
Turning to TCACTCACCAGTTTCTGTCCTG, the sensor-assay potency score (higher = more potent) came out at 0.175.
TTCTTCACAGGTGCAGATGGTG showed a sensor-assay potency score (higher = more potent) of -0.762.

A further experiment has as its target CD48. Described as above. To be noted: shRNA.
Sequence TCCCATTCTACAATCTTCTGGT had a sensor-assay potency score (higher = more potent) of -0.143.
The sequence TTGTTTGTAGTTCTCAGGCAGG displayed a sensor-assay potency score (higher = more potent) of -0.932.
Turning to TTCTTGCTCATTCCCAGTCTTT, the sensor-assay potency score (higher = more potent) is -1.11.
Turning to TTCTACAATCTTCTGGTCGAAA, the sensor-assay potency score (higher = more potent) was -0.694.
On the same count and under the same terms, for TAATGTTGTCACAATTTTGGGT the value was 0.114; for TTAGATTTTCTGGAATCCCATT, -1.01.
On the same count and under the same terms, the figure for TTGGCAAGTATAACACCTGGAG is -0.157; for TACAGGGTCAAGCACTTGCAGC it is -1.55; for TATACAGTCTCTGTCCTGGTGA it is -0.4.
TTGATCTTCCATTCTTGCTCAT registered a sensor-assay potency score (higher = more potent) of 0.311.
TATCACACATGACAGTTTCAAA displayed a sensor-assay potency score (higher = more potent) of -1.19.
In turn, ATGTGTATCTCTATATCTCTGT returned a sensor-assay potency score (higher = more potent) of -0.19.
As to TGAGGATCAAGTCTGACCCTGC, the sensor-assay potency score (higher = more potent) is 0.0902.
Sequence TAATTCAGCAGCATGCTTCTGG registered a sensor-assay potency score (higher = more potent) of 0.539.
For TACTAGAAAACAACAAAGGGAT, the sensor-assay potency score (higher = more potent) was -0.0806.
